# This is a sample that favours compounds with a hit; in the whole collection about 13% have one here.
# CHOP inh: inhibitors of CHOP promoter induction, primary screen, cell-based, unfolded protein response, luciferase reporter; CHO-K1 CHOP-promoter luciferase, tunicamycin-induced, 15-18 h; inhibition, % at 10 µM; hit rate 3.8% among 220,000; AID 2732, 2010;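 active means compounds that reduced the stress-induced luciferase reporter signal by more than about 70% of percent inhibition, limit read from the data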;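 further: 0% = tunicamycin plus vehicle and 100% = wells without tunicamycin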
# WT yeast gro inh: growth inhibition of WT strain, primary screen, mitochondrial fusion inhibitor project, WT and mutant strains, chemical genetic; inhibition, % at 10 µM; hit rate 2.1% among 190,000; mitochondrial fusion phenotypic screen; AID 1362, 2008; in the data active means inhibition above about 58%; tested in S. cerevisiae
# Lmaj promast: Leishmania major promastigote growth inhibition, primary screen; Leishmania major promastigotes, resazurin fluorescence viability; inhibition, % at 10 µM; hit rate 9% among 200,000; in the data active means inhibition above about 50%;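 further: promastigotes grown with compound for 44 hours at 28 °C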
# RAM inhibit: inhibitors of the yeast RAM network, primary screen, dse1pr::URA3 reporter, 5-FOA selection; S. cerevisiae dse1pr::URA3 reporter, 5-FOA growth OD615, 2 d; analog-sensitive cbk1-as2 kinase mutant strain; hit rate 1.8% among 190,000; inhibition, % at 50 µM;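 active means inhibition above a set limit, 3 SD over mean compound inhibition, cut at about 8.4% in these data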;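 further: 0% = DMSO-only wells with no growth and 100% = 10 µM 1-NA-PP1 full growth; inhibition rescues growth on 5-FOA so higher OD means more RAM inhibition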
# * marks the source's active call; other numbers are inactive results; / = not tested or not shown.
SMILES,CHOP inh,WT yeast gro inh,Lmaj promast,RAM inhibit
O=C(c1ccc(NS(=O)(=O)c2ccccc2)cc1)N1CCN(Cc2ccc3c(c2)OCO3)CC1,20,11,19,0
CC(=O)Nc1cccc2c1C(=O)N(c1ccc(OC(C)=O)cc1)C2=O,-6,1,-5,1
CC(=O)N1CCN(c2nc(-c3cccs3)nc3ccccc23)CC1,5,8,77*,1
CN1CCN(Cc2c(O)ccc3c(=O)c(Oc4ccccc4Cl)c(C(F)(F)F)oc23)CC1,-17,27,99*,0
O=C(CCl)Nc1ccc(N2CCCCCC2)cc1,-44,-3,99*,1
O=C1NN(c2ccc(F)cc2)C(=O)/C1=C\c1cnn(-c2ccccc2)c1,70*,6,5,1
O=C(Nc1cccc(Cl)c1)Nc1nnc(-c2ccncc2)s1,92*,8,65*,0
O=C1NC2(CCN(Cc3ccccc3)CC2)Oc2ccccc21,-3,2,6,0
O=C(NCCCN1CCN(CCCNC(=O)c2cc([N+](=O)[O-])ccc2Cl)CC1)c1cc([N+](=O)[O-])ccc1Cl,10,13,-5,1
CCOC(=O)c1c(NC(=O)CSc2nnc(-c3ccccc3C)n2C)sc(C(C)=O)c1C,46,-14,73*,8
CCc1ccc(NC(=O)Cn2cccc2)cc1,40,-7,1,0
CC(=O)N1CCCc2cc(S(=O)(=O)N(CC(C)C)CC(C)C)ccc21,54,-8,85*,0
Cc1cccc2sc(NC(=O)CSc3nc4ccccc4o3)nc12,68,11,-9,4
CN(CCOC(=O)CN1C(=O)c2ccccc2C1=O)C1=NS(=O)(=O)c2ccccc21,5,-24,5,1
COc1cc(C(=O)NCC(=O)N/N=C(/C)c2cccs2)cc(OC)c1OC,19,-30,65*,-1
COC(=O)/C(=C\c1ccc(O)cc1)c1nc2ccccc2[nH]1,-7,-6,34,1
COCCn1c(SCC(=O)Nc2cc(C(C)(C)C)nn2-c2ccccc2)nc2ccccc2c1=O,55,6,54*,4
OCCN1CCN(CC(O)COCc2ccc3c(c2)OCO3)CC1 (stereo not given),17,-6,-4,1
Cc1ccc2nc(SCC(=O)N3c4ccccc4CC3C)c(C)cc2c1 (stereo not given),78*,14,16,2
Cn1ncc(Cl)c1C(=O)Nc1cccc(Cl)c1,1,0,3,0
CCOC(=O)c1c(NC(=O)CSc2ncnc3ccccc23)sc(C(C)=O)c1C,75*,0,80*,3
COc1ccc(S(=O)(=O)N2CCCCCC2)cc1NC(=O)Cc1cc(OC)c(OC)c(OC)c1,12,-13,100*,3
CN(C)C(=O)CCCCCCCCC(=O)N(C)C,-7,/,/,/
CCc1ccc(-c2nn(-c3ccccc3)cc2C2SCC(=O)N2Cc2ccco2)cc1 (stereo not given),27,/,98*,6
O=C(Nc1nnc(C2CC2)s1)C1Cc2ccccc2CN1S(=O)(=O)c1ccccc1F (stereo not given),-39,-18,100*,1
SMILES,CHOP inh,WT yeast gro inh,Lmaj promast,RAM inhibit
COc1ccccc1Oc1ccc2c(c1)C(=O)N(c1cccc(O)c1)C2=O,90*,-28,-7,5
COc1ccccc1N1CCN(C(=O)COc2cc(C)cc(C)c2)CC1,32,5,8,2
CCOC(=O)Cc1cc(=O)n2[nH]c(C(C)(C)C)cc2n1,-13,/,/,/
CCOC(=O)C1=NN(c2ccc(OC)cc2)C(c2ccccc2)CC1=O (stereo not given),16,3,61*,0
c1ccc2c(Nc3nc(N4CCOCC4)c4ccccc4n3)cccc2c1,30,85,88*,0
CC(C)N(c1ccccc1)c1ccc(NC(=O)CCl)cc1,-103,-44,55*,4
COCCCn1c(SCc2nc3ccccc3c(=O)[nH]2)nc2ccccc2c1=O,28,14,8,9.5*
Nc1c(C(=O)N/N=C/c2ccc([N+](=O)[O-])cc2)sc2nnc(-c3ccccc3)c(-c3ccccc3)c12,-8,/,/,/
Oc1ccc(N=Nc2n[nH]c(-c3ccc(Br)cc3)n2)cc1,66,2,49,8.8*
CC(C)(C)C1CCC(OCC(O)CN2CCCC2)CC1 (stereo not given),-7,8,100*,8
CC1CCN(CCOc2cc(Cl)ccc2Cl)CC1,13,18,85*,1
CCOc1cccc(NCc2cc3c(C(C)(C)C)nn(-c4ccccc4)c3[nH]c2=O)c1,60,/,42,2
CCn1c(=N)n(CC(O)COc2cccc(C)c2)c2ccccc21 (stereo not given),36,-2,58*,2
CCOc1ccc2nc(Cl)c(C3CC(c4ccccc4)=NN3C(=O)c3ccco3)cc2c1 (stereo not given),96*,-14,43,3
CCOCCn1c(SCCc2ccccc2)nc2c1c(=O)[nH]c(=O)n2C,31,9,27,1
CCC(=O)c1ccc(OCC(O)CNCc2ccc(F)cc2)cc1 (stereo not given),-4,-6,80*,1
CCOC(=O)C1C(c2cccc(F)c2)NC(=S)NC1(O)C(F)(F)F (stereo not given),2,-8,-4,0
O=C(Cn1cc([N+](=O)[O-])cn1)Nc1cccnc1,25,-8,-4,0
CCOc1ccc(/C=C/C(=O)c2ccc(-c3ccccc3)cc2)cc1,-5,-14,-4,8.9*
COc1ccc(/C=C/c2nc(N)nc(-c3ccccc3O)n2)cc1,78*,4,21,6
Cc1ccc(OCCOCCN(C)C)c(Cl)c1,16,3,85*,1
Cc1cc(-c2cc(-c3ccccc3)on2)nc(NCC2CC2)n1,17,/,/,/
Cc1cc(C)c(C)c(S(=O)(=O)Nc2ccccc2C(=O)NCCCn2ccnc2)c1C,23,-1,6,1
Cc1cc(C)n(/N=C/c2cccs2)c(=O)c1C#N,17,-6,-6,1
CCOC(=O)C=C(C(=O)OCC)C(=O)OCC,0,16,100*,-1
CN(C)c1ccc(/C=C2\C(=O)N(c3ccc([N+](=O)[O-])cc3)N=C2N2CCOCC2)cc1,/,/,80*,/
Cc1cccc(C)c1NC(=O)CSc1nnc(C)n1CC1CCCO1 (stereo not given),4,-18,-7,1
COc1ccc(Br)cc1/C=N/NC(=O)c1nc(-c2ccccc2)n2c1CCCCC2,34,37,46,1
COc1cc(C(=O)Nc2cccc(-c3nnc(-c4ccco4)o3)c2)ccc1OC(C)=O,34,3,30,4

# From PubChem BioAssay
